Source: PubChem
In the library only some 19% were active in any assay of this set; here they are far more common.
DT40 TDP1 CPT: DT40-hTDP1 cell growth loss with CPT; AID 686979; chicken DT40 Tdp1-/-;hTDP1 cells + 20 nM CPT, ATP luminescence, 48 h; 12% of 420,000 active; Potency, µM (highest dose often 46.2 µM), actives largely listed as inhibitors; note: nearly all actives have a fitted effect of over 55% in size
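Chicken DT40 Tdp1-/- cells stably complemented with human TDP1 were seeded at 400 cells/well in medium containing 20 nM camptothecin, exposed to pin-transferred compounds, and grown at 37 °C for at least 48 hr. Viability was read as ATP luminescence.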
HT1080NT lethal: kills 2HG-producing HT-1080-NT fibrosarcoma cells. Potency, µM (series often up to 46.1 µM), most hits filed as cytotoxic. AID 686970. 1.6% of 360,000 active. HT-1080-NT fibrosarcoma viability, CellTiter-Glo ATP luminescence, 48 h;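 note: NT is the 2HG producing partner of a matched IDH1 knockdown line; nearly all actives have a fitted effect of over 55% in size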
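Viability of the 2HG-overproducing fibrosarcoma line after 48 hours of compound exposure at 37 degrees C was determined by luminescence with CellTiter-Glo, and concentration-effect curves were then fitted and categorized.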
HT1080 IDH1KD tx: kills HT-1080 cells with IDH1 knockdown; HT-1080 IDH1 knockdown viability, ATP luminescence, 48 h; Potency, µM (series often up to 46.1 µM), usual class: cytotoxic; 2% of 360,000 active; AID 686971
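IDH1KD HT-1080 cells, 750/well, RPMI + 5% FBS; compound pinned after 2 h settling; 48 h, 37 °C; CellTiter-Glo luminescence; % activity normalised to DMSO and no-cell wells; curves fitted, classed by r2 and efficacy.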
TDP1 cell noCPT: qHTS for Inhibitors of human tyrosyl-DNA phosphodiesterase 1 (TDP1): qHTS in cells in absence of CPT; 15% of 420,000 active; Potency, µM (highest dose often 46.2 µM), hits mostly inhibitors; DT40 Tdp1-/- hTDP1 cells, no CPT, ATP luminescence, 48 h; AID 686978, 2013; note: nearly all actives have a fitted effect of over 55% in size
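A cellular qHTS used chicken DT40 cells lacking endogenous Tdp1 but carrying stably transfected human TDP1. Compounds were applied without camptothecin, and cell growth kinetics were judged by ATP-dependent luminescence after ≥48 hr.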
IL-1B inflam inh: inflammasome signaling inhibition, IL-1 beta readout | THP-1 LPS/ATP IL-1B secretion, AlphaLISA, 16 h; stronger effect = lower value | activity change, % at 57.5 µM | 4.7% of 360,000 active; in the data active = activity change below about -50%; inconclusive = mostly about -30% to -49%
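Secreted IL-1B measured by AlphaLISA bead assay after 16 h compound exposure of THP-1 cells; compounds (final up to 57.5 uM) added 1 h before LPS (250 ng/mL) and ATP (1.25 mM) stimulation; lower signal means less secretion.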
A number is an active result; . = inactive; ? = inconclusive; / = no result given; [ ] = remark or other dose. Unless noted, calls come from the whole dose curve; as a rule, active = well fitted curve in the direction sought with a large enough effect; inconclusive = small, poorly fitted or top-dose-only effect, or another doubt; inactive = no such curve, though single readings can be large; an effect the other way counts as inactive or inconclusive.

SMILES	DT40 TDP1 CPT	HT1080NT lethal	HT1080 IDH1KD tx	TDP1 cell noCPT	IL-1B inflam inh
O=C(NCCS(=O)(=O)N1CCN(c2cccc(Cl)c2)CC1)c1cc(=O)c2ccccc2o1	?	.	.	2.06µM	.
COC(=O)C1=C(C)N(Cc2ccccc2)C(=NCCc2cccnc2)N[C@H]1c1ccccc1	12µM	?	.	21µM	-58
CCOc1cccc2cc(C(=O)NCc3ccccc3)c(=N)oc12	?	.	.	?	.
COc1ccc(/C=N/NC(=O)CCCOc2ccc(Cl)cc2Cl)cc1	.	.	.	.	.
Cc1nc(Nc2ccc(Cl)cc2Cl)sc1C(=O)Nc1ccccc1	26µM	.	.	18µM	-94
CC(C)N1CCN(C(=O)c2cnn(-c3nccc(-c4ccc5c(c4)OCO5)n3)c2-c2ccco2)CC1	.[9.04 µM]	/	/	?	/
COc1ccc(C)cc1NC(=O)Nc1cccc(OCc2cc(=O)n3ccc(C)cc3n2)c1	9.2µM	/	/	9.2µM	/
Cc1cc[n+](CC(=O)c2cccs2)cc1	.	.	.	.	.
N/C(=N\OC(=O)c1ccc([N+](=O)[O-])cc1Cl)c1ccccn1	.	.	.	?	?
COC(=O)Cc1ccc(NC(=S)Nc2ccc(N3CCOCC3)cc2)cc1	.	.	.	?	.
COc1ccc(CCNC(=O)c2ccc3c(c2)CCN3S(=O)(=O)c2ccccc2)cc1OC	16.4µM	/	/	?	/
CCc1cccc2c(C(=O)CN3C(=O)NC4(CCCCC4)C3=O)c[nH]c12	5.8µM	.	?	5.8µM	.
COC(=O)CNC(c1ccccc1)c1cc(Br)ccc1NS(=O)(=O)c1ccccc1 (configuration not stated)	.	.	.	.	.
CCN(CC)CCN(C(=O)c1ccc(CN2CCCCC2)o1)C(C(=O)NC1CCCCC1)c1ccc(F)cc1 (configuration not stated)	?	.	.	?	.
COc1ccc(-c2noc(-c3cc(-c4ccc(F)cc4)n[nH]3)n2)cc1	6.5µM	/	/	?	/
CNc1nc(-c2cccc(NS(C)(=O)=O)c2)nc2ccccc12	.	/	/	.	/
COc1cc2c(cc1OC)C(c1oc(-c3ccc(-c4cc(Cl)ccc4Cl)o3)cc1C)=NCC2	1µM	/	/	0.35µM	/
CCC(C)N(C(=O)COC(=O)CNC(=O)c1sc2ccccc2c1Cl)C1CCS(=O)(=O)C1 (configuration not stated)	.	.	.	.	.
O=C1SCCC1NS(=O)(=O)c1ccc([N+](=O)[O-])cc1 (configuration not stated)	.	.	.	.	.
CCCCNC(=O)C1C(c2ccc(C(F)(F)F)cc2)=Nc2ccccc2N1C(=O)c1cccc(C(F)(F)F)c1 (configuration not stated)	?	.	.	?	.
Cc1ccsc1CN(C)CC(=O)NCC(=O)Nc1ccc(F)cc1	.	.	.	.	.
CCOC(=O)/C(=N\Nc1cc(Cl)ccc1Cl)N1CCOCC1	.	.	.	.	.
CN(CC(=O)Nc1ccc(S(=O)(=O)N2CCCC2)cc1)CC(=O)Nc1cccc(F)c1	18µM	.	.	23µM	.
Cc1cc(C)c(C)c(S(=O)(=O)ON2C(=O)c3ccccc3C2=O)c1C	2.59µM	?	7.31µM	2.31µM	-119.4
O=C(CN1C2=NCCCN2c2ccccc21)c1cccc(Br)c1	?	.	.	23µM	.
SMILES	DT40 TDP1 CPT	HT1080NT lethal	HT1080 IDH1KD tx	TDP1 cell noCPT	IL-1B inflam inh
COC(=O)CN1C(C(=O)c2ccccc2)=C(OC(=O)c2ccccc2)c2ccccc2S1(=O)=O	16µM	/	/	26µM	/
O=S(=O)(c1ccccc1)c1nc(-c2cccs2)oc1SCc1ccccc1F	?	/	/	.	/
Cc1csc(NC(=O)Cc2nn(C)c(=O)c3ccccc23)n1	10µM	.	.	8.2µM	.
O=C1/C(=C/c2ccccc2)Oc2cc(OC(=O)N3CCOCC3)ccc21	?	.	.	?	-68.2
Cc1nn(-c2ccccc2)c(C)c1/C=N/NC(=O)c1ccc(F)cc1	.	.	.	.	.
O=C(COC(=O)c1ccco1)Nc1cccc(S(=O)(=O)N2CCCCC2)c1	.	.	.	.	.
COc1ccc(CCNC(=O)c2ccc3c(c2)CCN3S(C)(=O)=O)cc1OC	.	/	/	?	/
O=C(Cn1ncc2ccccc21)N1CCN(c2cccc(C(F)(F)F)c2)CC1	?	.	.[9.24 µM]	?	.
COc1cccc2cc(C(=O)NCc3ccc(Cl)cc3)c(=O)oc12	.	.	.	?	.
COCCNc1nc(NCCCN(C)C)c2sccc2n1	.	?	.	.	.
CCOc1ccc(S(=O)(=O)N2CCOCC2)cc1NC(=O)C1CSC2(C)CCC(=O)N12 (configuration not stated)	.	.	.	.	.
CCOc1ccc(CN(C(=O)c2cc3ccccc3oc2=O)C2CCS(=O)(=O)C2)cc1 (configuration not stated)	.	.	.	.	.
O=S1(=O)CC2SC(=S)N(Cc3ccccc3)C2C1 (configuration not stated)	.	.	.	.	.
CCOc1ccc(CCN2C(=O)C(=O)N([C@@H](Cc3ccc(O)cc3)CN3CCC[C@H]3CN3C(=O)C(=O)NC[C@@H]3Cc3ccc(O)cc3)C[C@@H]2Cc2ccccc2)cc1	?	.	.	?	.
Cc1ccc(-c2nc(N)s[n+]2-c2ccccc2)cc1	?	.	.	?	.
C=CCn1c(COc2ccccc2)nc2ccccc21	?	.	.	23.1µM	.
Cc1cccnc1C(NC(=O)C1CCN(Cc2ccccc2)CC1)c1ccc(F)cc1 (configuration not stated)	?	.	.	?	.
Cc1ccc(Cc2c(-c3ccc(C)cc3)nc3ccc(Br)cn23)cc1	21µM	?	.	23µM	.
C[C@H](NS(=O)(=O)OCC(Cl)(Cl)Cl)C1CC1c1ccccc1 (some centres not stated)	.	.	.	.	.
Cc1c(NC(=O)C23CC4CC(CC(Br)(C4)C2)C3)c(=O)n(-c2ccccc2)n1C	.	.	.	.	.
O=C(N/N=C\c1cccc(Cl)c1)c1n[nH]c2c1CCCC2	.	.	.	.	?
C(=N\Nc1nc2ccccc2[nH]1)/C1CCCCC1	18µM	?	?	?	.
COc1ccc(-c2cc(C)no2)cc1S(=O)(=O)Nc1ccc(NC(C)=O)cc1	?	?	?	?	.
Cc1cc2ccccc2n1CCNC(=O)C(C)Oc1ccccc1 (configuration not stated)	23.1µM	.	.	.	.
COc1ccc(NC(=O)C2CC2)cc1S(=O)(=O)N1CCOCC1	.	.	.	.	.
O=c1c(-c2ccccc2)coc2c(CN3CCCCC3)c(O)ccc12	.	.	.	.	.
Cc1ccc(S(=O)(=O)Nc2cc(C)cn(Cc3ccc(F)cc3)c2=O)cc1	25.9µM	.	?	?	.
